In ChEMBL document CHEMBL3988442, “University of Dundee, Small-Polar-MMV Screening Library” (2021):
For part of these data: Potency and affinity values are given separately.

Assays:
Design in all cases: scale not given: direction of the effect not stated beside the values
[1] = target: Protein translocase subunit SecA (Escherichia coli (strain K12)) (UniProt P10408); test: Assay to Identify E. coli SecA ATPase Inhibitors; assay type: functional; conditions: 30 µM
[2] = target: T1, Ubiquitin-activating enzyme e1, putative (Leishmania donovani (strain BPK282A1)) (UniProt E9BSI1); test: Leishmania donovani Ubiquitin Activating Enzyme (LdE1); assay type: functional; conditions: 30 µM
T1 sequence (whole entry): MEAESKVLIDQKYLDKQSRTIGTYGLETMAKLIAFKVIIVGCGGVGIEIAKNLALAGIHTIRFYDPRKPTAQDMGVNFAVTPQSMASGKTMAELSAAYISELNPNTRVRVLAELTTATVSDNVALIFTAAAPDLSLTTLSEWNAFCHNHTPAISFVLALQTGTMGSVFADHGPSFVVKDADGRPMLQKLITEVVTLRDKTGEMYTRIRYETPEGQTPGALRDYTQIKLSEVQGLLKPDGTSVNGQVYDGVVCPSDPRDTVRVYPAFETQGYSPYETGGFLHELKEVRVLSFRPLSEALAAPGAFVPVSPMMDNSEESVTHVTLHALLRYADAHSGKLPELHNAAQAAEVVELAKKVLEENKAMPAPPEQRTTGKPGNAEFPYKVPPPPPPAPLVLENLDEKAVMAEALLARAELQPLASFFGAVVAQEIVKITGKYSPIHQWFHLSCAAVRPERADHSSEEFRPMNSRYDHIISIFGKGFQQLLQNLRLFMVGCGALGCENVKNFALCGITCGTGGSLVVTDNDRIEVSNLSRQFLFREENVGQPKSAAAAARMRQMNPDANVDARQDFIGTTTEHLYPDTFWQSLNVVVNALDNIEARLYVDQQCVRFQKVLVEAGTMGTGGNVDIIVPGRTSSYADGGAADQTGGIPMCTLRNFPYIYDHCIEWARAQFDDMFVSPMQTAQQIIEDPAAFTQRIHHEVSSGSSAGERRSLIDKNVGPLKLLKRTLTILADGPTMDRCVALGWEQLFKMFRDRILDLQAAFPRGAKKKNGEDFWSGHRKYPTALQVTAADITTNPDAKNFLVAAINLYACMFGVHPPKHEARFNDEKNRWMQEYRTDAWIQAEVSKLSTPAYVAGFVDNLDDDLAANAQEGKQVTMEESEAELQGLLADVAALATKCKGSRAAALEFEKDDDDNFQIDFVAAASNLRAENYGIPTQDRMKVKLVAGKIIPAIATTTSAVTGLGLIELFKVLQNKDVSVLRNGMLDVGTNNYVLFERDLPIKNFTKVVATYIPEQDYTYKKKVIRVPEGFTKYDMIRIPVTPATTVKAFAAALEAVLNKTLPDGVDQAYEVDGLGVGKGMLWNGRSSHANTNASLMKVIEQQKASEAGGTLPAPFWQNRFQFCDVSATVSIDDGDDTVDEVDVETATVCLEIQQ

[3] = target: AMP-activated protein kinase, AMPK (Homo sapiens) (UniProt P54646+O43741+P54619+Q9UGJ0+Q9Y478+Q13131+Q9UGI9); test: AMP-dependent Kinase enzyme assay. An in vitro enzyme assay that detects ADP turnover that is directly proportional to AMPK activity. This uses naive AMPK that is activated during the assay with MK-8722; assay type: functional; conditions: 30 µM
[4] = target: Sialic acid-binding Ig-like lectin 9 (Homo sapiens) (UniProt Q9Y336); test: Hs-Siglec9 ALPHAscreen SOP 20170721; conditions: 10 µM
[5] = tested on: Trypanosoma cruzi; test: Trypanosoma cruzi phosphomannomutase and mannose-1-phosphate guanylyltransferase assay; assay type: functional; conditions: 10 µM
[6] = target: T2, Arginase-2, mitochondrial (Homo sapiens) (UniProt P78540); test: in vitro enzyme assay to detect the production of urea directly proportional to the activity of Arginase II; assay type: functional; conditions: 33.3 µM; further: in the data most compounds retested in dose-response had high values
T2 sequence (whole entry): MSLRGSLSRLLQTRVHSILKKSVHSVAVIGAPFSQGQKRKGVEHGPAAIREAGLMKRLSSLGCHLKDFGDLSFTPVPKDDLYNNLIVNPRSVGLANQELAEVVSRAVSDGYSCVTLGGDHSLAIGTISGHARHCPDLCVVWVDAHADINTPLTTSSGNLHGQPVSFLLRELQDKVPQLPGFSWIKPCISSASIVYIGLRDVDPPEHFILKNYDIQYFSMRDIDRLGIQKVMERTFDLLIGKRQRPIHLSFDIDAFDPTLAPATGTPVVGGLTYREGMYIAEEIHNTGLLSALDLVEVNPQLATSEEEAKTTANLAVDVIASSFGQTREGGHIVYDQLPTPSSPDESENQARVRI

[7] = target: T3, Proteasome subunit beta (Trypanosoma cruzi) (UniProt O96673); test: Trypanosoma cruzi proteasome chymotrypsin-like activity (TcProtChymo) assay.; further: in the data most compounds retested in dose-response had high values; assay type: functional; conditions: 9.37 µM
T3 sequence (whole entry): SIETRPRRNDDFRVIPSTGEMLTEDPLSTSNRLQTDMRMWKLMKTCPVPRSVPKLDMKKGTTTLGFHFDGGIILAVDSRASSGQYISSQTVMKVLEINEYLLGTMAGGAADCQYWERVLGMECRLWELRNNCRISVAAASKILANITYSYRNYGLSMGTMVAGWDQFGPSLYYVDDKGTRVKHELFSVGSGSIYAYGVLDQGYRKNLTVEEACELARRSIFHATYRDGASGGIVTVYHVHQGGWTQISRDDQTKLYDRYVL

[8] = organism: Homo sapiens; test: To identify inhibition of the IFN signalling (Jak-Stat) pathway via expression of an eGFP reporter gene under the control of an IFN-stimulated response element (ISRE) containing MxA promoter.; assay type: functional; conditions: 30 µM
[9] = target: T4, Tyrosyl-tRNA synthetase, putative (Trypanosoma cruzi (strain CL Brener)) (UniProt Q4DSP6); test: Trypanosoma cruzi tyrosyl tRNA synthetase (TcYRS) _High Tyrosine SOP; assay type: functional; conditions: 30 µM; further: in the data most compounds retested in dose-response had high values
T4 sequence (whole entry): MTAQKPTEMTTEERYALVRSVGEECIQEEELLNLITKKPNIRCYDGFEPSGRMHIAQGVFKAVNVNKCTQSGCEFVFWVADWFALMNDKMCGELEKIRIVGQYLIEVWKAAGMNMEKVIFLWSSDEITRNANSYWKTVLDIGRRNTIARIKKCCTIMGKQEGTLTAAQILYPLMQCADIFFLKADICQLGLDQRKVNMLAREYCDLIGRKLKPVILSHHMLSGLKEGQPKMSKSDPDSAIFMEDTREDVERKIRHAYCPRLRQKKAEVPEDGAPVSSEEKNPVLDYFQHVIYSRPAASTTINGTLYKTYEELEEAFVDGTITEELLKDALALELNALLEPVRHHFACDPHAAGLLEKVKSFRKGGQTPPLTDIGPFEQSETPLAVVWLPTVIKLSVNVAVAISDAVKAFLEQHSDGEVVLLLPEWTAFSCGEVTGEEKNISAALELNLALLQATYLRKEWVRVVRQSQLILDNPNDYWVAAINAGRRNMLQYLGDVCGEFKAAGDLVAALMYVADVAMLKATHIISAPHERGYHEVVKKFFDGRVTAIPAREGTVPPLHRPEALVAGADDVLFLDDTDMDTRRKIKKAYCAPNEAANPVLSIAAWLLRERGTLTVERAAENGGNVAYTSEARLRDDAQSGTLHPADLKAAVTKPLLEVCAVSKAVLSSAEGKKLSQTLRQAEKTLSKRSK

[10] = target: T4, Tyrosyl-tRNA synthetase, putative (Trypanosoma cruzi (strain CL Brener)); test: Trypanosoma cruzi tyrosyl tRNA synthetase (TcYRS) SOP; assay type: functional; conditions: 30 µM
[11] = target: Chromo domain-containing protein 1 (Saccharomyces cerevisiae (strain ATCC 204508 / S288c) (Baker's yeast)) (UniProt P32657); test: ScCHD-1 Enzyme Inhibition Assay; assay type: functional; conditions: 30 µM; further: in the data most compounds retested in dose-response had high values
Chain of Chromo domain-containing protein 1 (Saccharomyces cerevisiae (strain ATCC 204508 / S288c) (Baker's yeast)) (P32657 whole entry, the tested form may be a part): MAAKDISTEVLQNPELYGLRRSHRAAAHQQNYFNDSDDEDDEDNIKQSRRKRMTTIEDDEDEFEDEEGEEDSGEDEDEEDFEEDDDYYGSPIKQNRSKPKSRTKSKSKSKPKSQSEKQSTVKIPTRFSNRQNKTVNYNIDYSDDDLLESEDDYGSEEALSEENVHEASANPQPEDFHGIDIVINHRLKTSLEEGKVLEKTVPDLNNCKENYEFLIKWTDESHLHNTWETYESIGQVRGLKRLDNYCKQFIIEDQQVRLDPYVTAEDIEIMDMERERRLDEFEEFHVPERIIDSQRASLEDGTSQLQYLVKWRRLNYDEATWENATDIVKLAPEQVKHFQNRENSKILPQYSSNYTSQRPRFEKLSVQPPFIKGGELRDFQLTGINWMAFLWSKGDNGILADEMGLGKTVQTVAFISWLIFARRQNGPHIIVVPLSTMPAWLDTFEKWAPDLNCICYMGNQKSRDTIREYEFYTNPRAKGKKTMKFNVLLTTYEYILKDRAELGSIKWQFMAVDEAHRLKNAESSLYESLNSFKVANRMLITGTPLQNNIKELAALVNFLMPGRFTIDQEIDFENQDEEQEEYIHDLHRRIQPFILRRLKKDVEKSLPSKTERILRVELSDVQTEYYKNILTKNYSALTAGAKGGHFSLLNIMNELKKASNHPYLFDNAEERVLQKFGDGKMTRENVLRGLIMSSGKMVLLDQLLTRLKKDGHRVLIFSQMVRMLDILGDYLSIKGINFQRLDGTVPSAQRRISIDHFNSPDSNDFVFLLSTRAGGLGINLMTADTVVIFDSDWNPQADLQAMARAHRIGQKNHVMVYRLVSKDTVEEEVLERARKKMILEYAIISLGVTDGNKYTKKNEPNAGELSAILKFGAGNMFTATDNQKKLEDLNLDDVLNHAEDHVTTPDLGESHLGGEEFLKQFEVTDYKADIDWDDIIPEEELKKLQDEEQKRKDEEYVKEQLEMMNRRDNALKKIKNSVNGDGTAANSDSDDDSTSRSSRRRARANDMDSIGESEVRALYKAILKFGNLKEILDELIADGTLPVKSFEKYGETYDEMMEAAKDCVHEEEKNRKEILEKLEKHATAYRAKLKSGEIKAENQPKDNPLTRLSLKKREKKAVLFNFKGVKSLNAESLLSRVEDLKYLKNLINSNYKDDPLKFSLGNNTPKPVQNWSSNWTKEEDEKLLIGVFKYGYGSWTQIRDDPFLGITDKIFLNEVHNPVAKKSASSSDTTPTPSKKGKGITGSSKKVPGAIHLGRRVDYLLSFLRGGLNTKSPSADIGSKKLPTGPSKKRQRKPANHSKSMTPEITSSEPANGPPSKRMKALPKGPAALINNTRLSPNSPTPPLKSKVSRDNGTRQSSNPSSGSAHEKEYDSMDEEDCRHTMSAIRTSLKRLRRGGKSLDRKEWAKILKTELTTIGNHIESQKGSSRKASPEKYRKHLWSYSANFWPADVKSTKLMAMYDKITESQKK

Chain of Sialic acid-binding Ig-like lectin 9 (Homo sapiens) (Q9Y336 whole entry): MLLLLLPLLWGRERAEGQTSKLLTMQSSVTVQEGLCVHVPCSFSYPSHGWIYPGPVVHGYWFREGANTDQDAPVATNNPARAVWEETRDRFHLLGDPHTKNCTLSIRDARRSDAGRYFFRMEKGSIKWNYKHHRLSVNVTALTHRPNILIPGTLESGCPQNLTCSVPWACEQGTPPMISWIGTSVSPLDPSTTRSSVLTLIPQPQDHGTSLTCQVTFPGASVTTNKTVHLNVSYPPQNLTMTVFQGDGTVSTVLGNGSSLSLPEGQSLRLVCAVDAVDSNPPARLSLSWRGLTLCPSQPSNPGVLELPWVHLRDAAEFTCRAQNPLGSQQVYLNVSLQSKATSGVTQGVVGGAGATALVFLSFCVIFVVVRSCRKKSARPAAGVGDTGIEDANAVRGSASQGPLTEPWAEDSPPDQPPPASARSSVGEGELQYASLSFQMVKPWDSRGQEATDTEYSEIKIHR
Chain of Protein translocase subunit SecA (Escherichia coli (strain K12)) (P10408 whole entry): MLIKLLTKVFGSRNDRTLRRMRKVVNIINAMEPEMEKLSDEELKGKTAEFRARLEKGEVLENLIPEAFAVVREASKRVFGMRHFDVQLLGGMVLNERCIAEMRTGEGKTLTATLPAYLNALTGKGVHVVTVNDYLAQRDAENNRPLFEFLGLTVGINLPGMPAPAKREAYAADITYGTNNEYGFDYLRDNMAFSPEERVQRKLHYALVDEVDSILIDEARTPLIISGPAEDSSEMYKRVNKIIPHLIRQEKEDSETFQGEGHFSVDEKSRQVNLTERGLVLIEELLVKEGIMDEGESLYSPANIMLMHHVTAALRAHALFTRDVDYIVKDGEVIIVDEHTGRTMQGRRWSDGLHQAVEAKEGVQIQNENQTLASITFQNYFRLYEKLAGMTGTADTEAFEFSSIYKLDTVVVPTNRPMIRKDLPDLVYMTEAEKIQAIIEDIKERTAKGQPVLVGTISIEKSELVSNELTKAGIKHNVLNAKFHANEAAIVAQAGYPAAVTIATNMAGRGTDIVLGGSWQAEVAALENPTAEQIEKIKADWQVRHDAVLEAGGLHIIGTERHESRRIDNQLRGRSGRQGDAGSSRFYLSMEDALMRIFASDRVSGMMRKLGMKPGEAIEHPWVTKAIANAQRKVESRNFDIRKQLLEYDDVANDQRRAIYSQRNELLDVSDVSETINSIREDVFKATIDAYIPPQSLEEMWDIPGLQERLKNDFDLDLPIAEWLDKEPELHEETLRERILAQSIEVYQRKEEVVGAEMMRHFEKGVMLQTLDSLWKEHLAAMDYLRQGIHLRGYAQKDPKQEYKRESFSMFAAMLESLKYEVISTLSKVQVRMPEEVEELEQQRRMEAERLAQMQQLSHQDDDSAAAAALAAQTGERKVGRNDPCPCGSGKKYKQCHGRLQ

Row | Structure (SMILES) | Percent Effect [1] | Percent Effect [2] | Percent Effect [3] | Percent Effect [4] | Percent Effect [5] | Percent Effect [6] | Percent Effect [7] | Percent Effect [8] | Percent Effect [9] | Percent Effect [10] | Percent Effect [11]
1 | O=C(c1ccccc1-c1ccccc1)N1CCOC2(CNCCOC2)C1 (centres undefined) | -2.01% | 8.11% | -0.846% | 7.99% | 0% | 4.76% | 17.9% | 1.86% | 5.82% | 14.6% | -1.37%
2 | Cc1ccc(C(O)CNCc2c(C(C)C)nn(C)c2N(C)C)cc1 (centres undefined) | -7.17% | 13% | -5.78% | 6.38% | 7.87% | -3.56% | 10.1% | -0.105% | 10.7% | 19.5% | -7.91%
3 | CCN(Cc1ccc2c(c1)OCCO2)C(=O)NCc1nc(C)cs1 | 0.275% | 10.4% | -0.784% | -5.04% | -0.294% | 4.84% | 14.6% | 11.4% | 4.76% | 11.8% | -19.3%
4 | O=C(c1cccc(S(=O)(=O)NCCCc2ccco2)c1)N1CCOCC1 | -4.29% | 2.74% | 6.53% | -4.06% | 1.37% | 1.82% | 5.86% | -5.12% | 7.53% | 15% | -2.3%
5 | COCc1nc(CN2CCC3(CCCO3)CCC2=O)no1 (centres undefined) | -7.29% | 5.33% | -4.46% | 6.25% | 7.3% | -2.6% | 12% | 10.4% | 6.01% | 3.7% | -5.51%
6 | N#Cc1ccc(C(=O)N2CC[C@H]3[C@@H]2CCC(=O)N3c2ccccc2)cc1 | 1.09% | 0% | 6.69% | -7.59% | -7.68% | 4.89% | 6.08% | 0.115% | 4.25% | 11.5% | -4.7%
7 | Cc1nc2n(n1)CC(Nc1cc(C(F)(F)F)nc3ncnn13)CC2 (centres undefined) | -4.34% | 5.48% | 10.2% | -0.512% | 5.49% | -0.909% | 11.4% | -14.4% | 2.15% | 17.5% | -3.28%
8 | CCC1=N[C@@]2(CC[C@@H]3CN(S(=O)(=O)CC(C)C)C[C@@H]32)C(=O)N1C | -0.279% | 10.4% | 4.02% | 2.43% | -3.25% | 7.1% | 13.2% | -9.27% | 5.29% | 16.7% | -9.12%
9 | CNc1cncc(C2CCCN2C(=O)c2ccc3oc(=O)n(C)c3c2)n1 (centres undefined) | -2.39% | 14.9% | 8.4% | -7.77% | 3.36% | 0.696% | 9.36% | -8.91% | 5.38% | 3.9% | -16.2%
